Data as given in PubChem BioAssay (NCATS).
Inconclusive results are not listed. The source made the active and inactive calls. The call rests on the fitted dose curve; in most records, active means well fitted curve in the direction sought with a large enough effect; inconclusive means small, poorly fitted or top-dose-only effect, or another doubt; inactive means no such curve, though single readings can be large; an effect the other way counts as inactive or inconclusive.

Key:
[1] = biological target: Aldehyde dehydrogenase, mitochondrial (Homo sapiens) (UniProt P05091); assay: qHTS for Inhibitors of the Aldehyde Dehydrogenase Family (ALDH2) Primary screen (AID 2061308);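 further: plate controls were vehicle for no effect and reference inhibitor for full effect; nearly all actives have a fitted effect of over 55% in size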
[2] = biological target: Retinaldehyde dehydrogenase 3 (Homo sapiens) (UniProt P47895); assay: qHTS for Inhibitors of the Aldehyde Dehydrogenase Family (ALDH1A3) Primary screen (AID 2061315);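 further: plate controls were DMSO vehicle for no effect and reference inhibitor for full effect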
[3] = BET inhibitor-based combinations targeting novel dependencies in MECOM-rearranged (r) AML: SET-2 cell line (AID 2202231); details: SET-2 AML cells viability, CellTiter-Glo luminescence, 48 h; viability: stronger effect = lower value, concentration not given here; further: nearly all actives have a fitted effect of over 35% in size; further: potency means the concentration at half of the fitted maximal effect;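 on viability: plate controls were DMSO treated cells for no effect and wells without cells for full effect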
Summary of the method: (§1)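 Here, 11-point titrations of each agent were applied to 500 seeded cells and incubated 48 hr; CellTiter-Glo signal, scaled against DMSO and empty wells, was integrated as AUC, then Z-scored within the individual line.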

[4] = BET inhibitor-based combinations targeting novel dependencies in MECOM-rearranged (r) AML: MV-4-11 cell line (AID 2202233); further: nearly all actives have a fitted effect of over 45% in size; further: potency means the concentration at half of the fitted maximal effect
Summary of the method: (§2)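 Normalized to DMSO and empty-well controls, the luminescence data from CellTiter-Glo after 48 hr drug exposure were fitted across 11 concentrations. Reported metrics are area under the dose-response curve and its Z-transformed form.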

[5] = BET inhibitor-based combinations targeting novel dependencies in MECOM-rearranged (r) AML: HNT-34 cell line (AID 2202234); further: nearly all actives have a fitted effect of over 35% in size; further: potency means the concentration at half of the fitted maximal effect
Summary of the method: as §2

[6] = BET inhibitor-based combinations targeting novel dependencies in MECOM-rearranged (r) AML: AML-191 cell line (AID 2202236; further: nearly all actives have a fitted effect of over 35% in size; further: potency means the concentration at half of the fitted maximal effect)
Summary of the method: as §1

[7] = BET inhibitor-based combinations targeting novel dependencies in MECOM-rearranged (r) AML: AML-194 cell line (AID 2202237; further: nearly all actives have a fitted effect of over 40% in size; further: potency means the concentration at half of the fitted maximal effect)
Summary of the method: as §1

[8] = BET inhibitor-based combinations targeting novel dependencies in MECOM-rearranged (r) AML: OCI-AML3 cell line (AID 2202232); details: Potency: OCI-AML3 viability; further: nearly all actives have a fitted effect of over 35% in size; further: potency means the concentration at half of the fitted maximal effect
Summary of the method: as §1

[9] = BET inhibitor-based combinations targeting novel dependencies in MECOM-rearranged (r) AML: UCSD-AML1 cell line (AID 2202235); further: nearly all actives have a fitted effect of over 40% in size; further: potency means the concentration at half of the fitted maximal effect
Summary of the method: as §2

Cn1cnc(-c2cc3nccc(Oc4ccc(NC(=S)NC(=O)Cc5ccccc5)cc4F)c3s2)c1
active: Potency [4] 0.105 µM | Potency [5] 3.72 µM
inactive: Potency [1] | Potency [2] | viability [3] 78.9%

COc1cc(N2CCC(N3CCN(C)CC3)CC2)ccc1Nc1ncnc(Nc2ccccc2S(=O)(=O)C(C)C)n1
inactive: Potency [1] | Potency [2]
active: Potency [5] 9.34 µM | Potency [6] 18.6 µM | Potency [7] 10.5 µM

Cc1cn(CCN2CCN(c3ccccc3-c3cc(C#N)cc(C(=O)NCCCN4CCCC4)c3)CC2)c2ccccc12
inactive: Potency [1] | Potency [2]
active: Potency [3] 23.5 µM | Potency [8] 18.6 µM | Potency [4] 20.9 µM | Potency [5] 18.6 µM | Potency [6] 18.6 µM | Potency [7] 18.6 µM

Cc1cn2cc(C(=O)N(C)CCO)cc(N[C@@H]3CCOc4cccc(C)c43)c2n1
inactive: Potency [1] | Potency [2] | viability [3] 112% | Potency [8] | Potency [4] | Potency [5] | Potency [9] | Potency [7]

CCCCc1nc2cc(/C=C/C(=O)NO)ccc2n1CCN(CC)CC
active: Potency [3] 0.662 µM | Potency [8] 0.833 µM | Potency [4] 0.332 µM | Potency [5] 0.833 µM | Potency [9] 0.833 µM | Potency [6] 0.833 µM | Potency [7] 1.18 µM
inactive: Potency [1]

COC(=O)Nc1ccc(-c2nc(N3CCOCC3)c3cnn(C4CCN(Cc5cccnc5)CC4)c3n2)cc1
active: Potency [3] 2.63 µM | Potency [8] 2.63 µM | Potency [4] 1.32 µM | Potency [5] 1.18 µM | Potency [9] 0.525 µM | Potency [6] 1.86 µM
inactive: Potency [1] | Potency [2]

Cc1ccc2c(c1)C=Cc1cc(C)ccc1C2c1cn(Cc2ccc(C(=O)Nc3nn[nH]n3)o2)c(=O)[nH]c1=S
inactive: Potency [1] | Potency [2]

Cc1cnc(Nc2ccc(OCCN3CCCC3)cc2)nc1Nc1cccc(S(=O)(=O)NC(C)(C)C)c1
active: Potency [8] 2.63 µM | Potency [4] 0.742 µM | Potency [5] 1.66 µM | Potency [6] 3.32 µM | Potency [7] 5.25 µM
inactive: Potency [1] | Potency [2]

C[C@@H](Oc1cc(-n2cnc3ccc(OC4CCN(C)CC4)cc32)sc1C(N)=O)c1ccccc1C(F)(F)F
inactive: Potency [1] | Potency [2]

CC(=O)OCC(=O)[C@@]1(O)CC[C@H]2[C@@H]3CCC4=CC(=O)C=C[C@]4(C)[C@H]3[C@@H](O)C[C@@]21C
active: Potency [6] 0.833 µM | Potency [7] 0.372 µM
inactive: Potency [1] | Potency [2] | viability [3] 114% | Potency [4] | Potency [9]

COc1cc2c(Oc3ccc4[nH]c(C)cc4c3F)ncnc2cc1OCCCN1CCCC1
active: Potency [8] 13.2 µM | Potency [4] 18.6 µM | Potency [5] 11.8 µM | Potency [9] 16.6 µM | Potency [6] 20.9 µM | Potency [7] 10.5 µM
inactive: Potency [1] | Potency [2]

O=C(Nc1ccc(F)c(C(F)(F)F)c1)Nc1nnc(-c2ccncc2)s1
inactive: Potency [1] | Potency [2] | Potency [8] | Potency [5] | Potency [9] | Potency [6] | Potency [7]

O=C(Nc1ccc(OC(F)(F)F)cc1)c1sccc1NCc1ccnc2ccccc12
active: Potency [8] 5.25 µM | Potency [4] 6.61 µM | Potency [5] 10.5 µM | Potency [9] 5.9 µM | Potency [6] 8.33 µM | Potency [7] 5.9 µM
inactive: Potency [1] | Potency [2]
